sEH activator – soluble epoxide hydrolase activators, primary screen, biochemical, human sEH. Bifunctional epoxide hydrolase 2 (Homo sapiens), P34913. purified human sEH enzymatic activity, activator screen. activation, % at 2 µM. 91,000 compounds, 0.04% hits. AID 717, 2007; in the data active = activation above about 37%
CYP2C19 inhib – blockers of cytochrome P450 2C19 activity – biochemical, luminescence, ADME assay, primary screen. CYP2C19 Supersomes, luciferin-H EGE luminescence, 30 min. P33261. 96,000 compounds, 21% hits. inhibition, % at 5 µM;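 active = CYP2C19 inhibition above a set limit at 5 µM in the primary screen, cut at about 50% in these data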;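 note: plate controls were negative control wells for no effect and 2.5 mM tranylcypromine positive control for full effect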
Target sequence (P33261 whole entry, looked up): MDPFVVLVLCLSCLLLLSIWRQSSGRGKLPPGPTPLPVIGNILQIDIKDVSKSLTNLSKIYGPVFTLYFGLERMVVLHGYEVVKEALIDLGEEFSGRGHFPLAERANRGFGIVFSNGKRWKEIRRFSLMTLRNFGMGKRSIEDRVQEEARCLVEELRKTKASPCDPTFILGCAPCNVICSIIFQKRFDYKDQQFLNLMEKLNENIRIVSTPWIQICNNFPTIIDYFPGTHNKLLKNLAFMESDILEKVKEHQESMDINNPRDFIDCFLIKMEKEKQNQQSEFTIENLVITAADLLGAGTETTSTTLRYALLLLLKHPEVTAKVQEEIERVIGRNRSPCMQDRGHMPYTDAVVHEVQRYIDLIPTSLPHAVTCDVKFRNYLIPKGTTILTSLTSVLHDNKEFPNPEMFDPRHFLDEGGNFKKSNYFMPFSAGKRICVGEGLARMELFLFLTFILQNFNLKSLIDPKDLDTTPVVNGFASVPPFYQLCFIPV
CYP2C9 act – human CYP2C9 activators, primary screen, biochemical, luminescence. Cytochrome P450 2C9 (Homo sapiens), P11712. recombinant CYP2C9, luciferin-H conversion; hits give high values; factor 1 = untreated enzyme, 0 = blocked. activation factor at 5 µM. 96,000 compounds, 1.4% hits. AID 1024, 2008;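 active = activation factor of 2 or more for CYP2C9 at a 5 µM dose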;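 note: 0 = sulfaphenazole-blocked wells and 1 = vehicle-only wells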
sEH inhibitor – soluble epoxide hydrolase inhibitors, primary screen, biochemical, human sEH | AID 707, 2007 | recombinant human sEH enzymatic activity assay | 91,000 compounds, 0.34% hits | Bifunctional epoxide hydrolase 2 (Homo sapiens), P34913 | inhibition, % at 2 µM; in the data active = inhibition above about 80%
CYP2C19 act – human CYP2C19 activators, primary screen, biochemical, luminescence; recombinant CYP2C19, luciferin-H EGE luminescence; hits give high values; 0 = fully inhibited enzyme, 1 = untreated enzyme; activation factor at 5 µM; Cytochrome P450 2C19 (Homo sapiens), P33261; 96,000 tested, under 10 active;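 active = activation factor of at least 2 at 5 µM in the primary screen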;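 note: 0 = wells with 2.5 mM tranylcypromine and 1 = vehicle-only wells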
CYP2C9 inh – blockers of cytochrome P450 2C9 activity – biochemical, luminescence, ADME assay, primary screen; P11712; CYP2C9 Supersomes, luciferin-H conversion; inhibition, % at 5 µM; 96,000 compounds, 20% hits; AID 777, 2007;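 active = blocking of liver enzyme CYP2C9 beyond about 50% at 5 µM, limit read from the data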
An asterisk follows results filed as active; nt = not tested or not shown. Compounds with a hit are over-represented: about 27% of the library has one in this group of screens.

SMILES	sEH activator	CYP2C19 inhib	CYP2C9 act	sEH inhibitor	CYP2C19 act	CYP2C9 inh
CN(C)c1ccc(/C=C(/NC(=O)c2ccccc2)C(=O)N/N=C/c2ccc([N+](=O)[O-])c(O)c2)cc1	8	1	0.7	-11	1	31
COc1cc(C(c2c(C)[nH][nH]c2=O)c2c(C)[nH][nH]c2=O)ccc1OS(=O)(=O)c1ccccc1	-3	23	0.6	4	0.8	37
CCSc1nnc(-c2cccnc2)n1-c1ccc(Cl)c(C)c1	-8	13	0.9	6	0.9	12
Cc1nc(-c2ccccc2)nc2[nH]c(=O)n(-c3ccccc3)c(=O)c12	-6	7	0.9	7	0.9	6
N#CC1(c2ccccc2)CCCN1C(=O)c1ccc(Br)cc1 (centres undefined)	-4	64*	0.4	1	0.4	60*
CCSc1ccccc1C(=O)NCCCn1ccnc1	10	92*	0.4	-11	0.1	63*
Cc1cc(C)cc(N2CCCC2=O)c1	-4	nt	nt	5	nt	nt
CC1(C)Cc2ccccc2-c2nnc(SCC(=O)N3CCc4ccccc43)n21	-2	41	0.5	5	0.6	53*
CCS(=O)(=O)N1CCN(c2cccc(C)c2C)CC1	-7	29	0.9	7	0.7	10
CN(C(=O)C1CCCO1)c1nnc(-c2ccncc2)s1 (centres undefined)	14	98*	0.9	-15	0	14
COC(=O)c1ccccc1NC(=O)C1CCN(S(C)(=O)=O)CC1	6	2	1.3	-2	1	-31
CCCCS(=O)(=O)N1CN(S(=O)(=O)CCCC)C2NC(=O)NC21 (centres undefined)	-8	0	1	7	1	-2
O=C(Oc1ccc(Cl)cc1N1C(=O)CCC1=O)c1ccco1	-1	11	0.9	1	0.9	6
Cc1ccccc1C(=O)N1CCC(C(N)=O)CC1	-9	0	0.9	5	1	8
COC(=O)c1ccc(NC(=O)c2ccc(C)cc2)o1	-7	0	1	5	1	3
CC(C)(C)NC(=O)NC(=O)COc1ccccc1C#N	7	51*	0.6	-8	0.5	44
COc1ccc(OC)c2c1C(=O)c1ccccc1C2=O	-10	7	0.8	12	0.9	18
COc1ccc(C(=O)COC(=O)CN2CC(=O)Oc3ccccc32)cc1Br	0	38	0.5	1	0.6	46
CC(C)(CNC(=O)c1cccs1)CNC(=O)c1cccs1	-2	58*	0.1	0	0.4	86*
COc1ccc(O)c(-c2cn[nH]c2-c2cccs2)c1	9	99*	0.1	-9	0	88*
O=C1C(c2ccc(F)cc2)N(Cc2ccc3c(c2)OCO3)C(=O)CN1C1CCCCC1 (centres undefined)	9	19	0.7	-12	0.8	33
Cc1sc2ncnc(NCC(C)(C)N3CCOCC3)c2c1C	1	22	1	0	0.8	4
Cn1c(=O)c2c(-c3ccccc3)n(-n3cnnc3)cc2n(C)c1=O	13	-14	1	-15	1.1	-4
Cc1ccc(S(=O)(=O)C(C#N)c2nc3ccccc3nc2N2CCCCC2)cc1 (centres undefined)	nt	17	0.9	nt	0.8	7
COc1ccc(C(=O)NN)cc1COc1ccc(Br)cc1	-4	96*	0.5	10	0	50*
SMILES	sEH activator	CYP2C19 inhib	CYP2C9 act	sEH inhibitor	CYP2C19 act	CYP2C9 inh
CN(C)S(=O)(=O)c1ccc(NC(=O)Cn2c(-c3ccccc3)noc2=O)cc1	9	78*	0	-15	0.2	95*
COc1cc(CNn2cn[nH]c2=S)cc(Cl)c1OCc1ccccc1	-6	82*	0.8	8	0.2	23
COc1ccc(OC(C)=O)c(C2c3cc(OC)c(OC)cc3CCN2C(C)=O)c1 (centres undefined)	nt	35	0.7	nt	0.7	30
O=C(CNC(=S)NC(=O)c1ccco1)c1ccccc1	5	6	1.4	-5	0.9	-36
CCOC(=O)c1nc(N2CCN(C(=O)OCC)CC2)c2c3c(sc2n1)CCCC3	18	62*	0.4	-21	0.4	60*
CC(O)c1nc2ccccc2n1C/C=C/c1ccccc1 (centres undefined)	10	98*	0.5	-5	0	55*
Cc1nc(N2CCN(S(=O)(=O)c3ccccc3)CC2)c2cc(-c3ccccc3)sc2n1	7	8	0.5	-8	0.9	53*
COc1ccc(C2/C(=C(/O)c3ccc(Cl)cc3)C(=O)C(=O)N2CCN2CCOCC2)c(OC)c1 (centres undefined)	-4	-8	0.8	5	1.1	16
Cc1noc(NS(=O)(=O)c2ccc(N/C=C/C(=O)c3cccnc3)cc2)c1C	nt	-10	1.1	nt	1.1	-9
Cc1cc(C)cc(N2CC(c3nc4ccccc4n3C)CC2=O)c1 (centres undefined)	nt	12	1.4	nt	0.9	-36
Cc1cc(C)cc(NS(=O)(=O)c2ccc3oc(=O)ccc3c2)c1	-5	100*	0.4	3	0	62*
CSc1nc(N2CCOCC2)c2c(c1C#N)CCCCC2	10	47	0.2	-8	0.5	79*
COc1cc(NC(=O)c2ccccc2Cl)c(OC)cc1NC(=O)CN1CCOCC1	5	13	0.6	-8	0.9	45
COc1ccc(NS(=O)(=O)c2ccc3c(c2)oc(=O)n3C)c(OC)c1	7	96*	0.7	-8	0	30
Cc1ccc(C(=O)NCCc2csc(-c3cccnc3)n2)cc1	nt	47	0.4	nt	0.5	63*
Cc1ccc(C)c(-c2nc3ccc(N)cc3[nH]2)c1	10	47	0.8	-11	0.5	17
CCOc1cc(/C=C2\C(=O)N(c3ccc(C(N)=O)cc3)N=C2C)ccc1OC(=O)c1cccs1	-2	67*	0.7	6	0.3	25
COC(=O)Nc1ccc(S(=O)(=O)N2CCCCC2)cc1	2	32	0.6	-4	0.7	37
CC(C)OC(=O)C(C)Oc1ccc(C(=O)NCCc2ccccc2)cc1 (centres undefined)	-26	15	0.8	25	0.8	18
Cc1cccc2cc(CN(Cc3ccco3)C(=O)Nc3cccc(C#N)c3)c(Cl)nc12	-12	62*	0.1	14	0.4	95*
O=C(CNS(=O)(=O)c1ccccc1)NCc1ccccn1	8	-3	1	-3	1	4
COc1cc(/C=N/n2cnnc2)ccc1OCc1ccc(C)cc1	-8	49	0.3	4	0.5	70*
